One test relates to KB-3-1. Briefly: Cytotoxic Profiling of Annotated Libraries Using Quantitative High-Throughput Screening (AID 1296008). Further: potency means the concentration at half of the fitted maximal effect. The note with it: Five cell lines viability, CellTiter-Glo ATP luminescence, 48-72 h; max response: hits give low values. The gist of the method: (§1)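 Cytotoxicity was measured as CellTiter-Glo ATP luminescence, read after 10 min at room temperature. Compound treatment of the cells lasted 48 or 72 hr at 37 degrees Celsius in a qHTS format.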
A general note: Cellular ATP, detected with luciferase, serves as a proxy for viable cell number.

Test [1] concerns HaCat. The test is described as above. To be noted: Five cell lines viability, CellTiter-Glo ATP luminescence, 48-72 h; hits give low values. The gist of the method:
as §1

Test [2] concerns NIH3T3. The description is as above. To be noted: Five cell lines viability, CellTiter-Glo ATP luminescence, 48-72 h; max response: hits give low values. The gist of the method:
as §1

A further test deals with MCC-13. The test can be described thus: qHTS assay to identify novel small-molecules to repurpose for Merkel cell carcinoma treatment (AID 1296009). The note with it: MCC and control cell lines, CellTiter-Glo viability, 72 h; series mostly up to 46 µM. The gist of the method: (§2)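 After compound transfer in DMSO, plates were kept 72 hr at 37 degree celsius. Luminescent ATP signal from CellTiter-Glo served as viability measure, normalized against DMSO and no-cell controls.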
(In qHTS, concentration-response curves come from the screen itself.)

The subject of a further test is MCC-26. The test is described as above. The note with it: MCC and control cell lines, CellTiter-Glo viability, 72 h; series mostly up to 46 µM. The gist of the method:
as §2

In a further test the test system is MKL-1. The description is as above. To be noted: MCC and control cell lines, CellTiter-Glo viability, 72 h; series mostly up to 46 µM. The gist of the method:
as §2

Another test concerns MKL-2. The test is described as above. To be noted: MCC and control cell lines, CellTiter-Glo viability, 72 h; series mostly up to 46 µM. The gist of the method:
as §2

Test [3] concerns HACAT. The test is described as above. The note with it: MCC and control cell lines, CellTiter-Glo viability, 72 h; at 44.8 µM (top of the series). The gist of the method: as §2
The test system of test [4] is NIH3T3. Described as above. The note with it: MCC and control cell lines, CellTiter-Glo viability, 72 h; at 44.8 µM (top of the series). The gist of the method: as §2
The next test concerns HEK293T. Described as above. The note with it: MCC and control cell lines, CellTiter-Glo viability, 72 h; at 44.8 µM (top of the series). The gist of the method: as §2

Several values for one entry are separate records, joined by “and”; a condition that tells them apart may be missing. Equal values may be shown once. Results filed as inconclusive are left out. Values without a mark were called inactive. Activity calls are given as the source filed them. The call rests on the fitted dose curve; in most records, active means well fitted inhibition curve with a large enough effect; inconclusive means small, poorly fitted or top-dose-only effect; inactive means flat fitted curve, though single readings scatter.
Further: nearly all actives have a fitted effect of over 60% in size.
On the % scale 0 is the no-effect control and ±100 the full control effect.

As to `CC1(C)S[C@@H]2[C@H](NC(=O)C3(N)CCCCC3)C(=O)N2[C@H]1C(=O)O`, the max response in the test with KB-3-1 was -2.76%.
For `CC(=O)Nc1ccc(NC(=S)NC(=O)c2ccc(C(C)(C)C)cc2)cc1`, the max response with HaCat [1] is -11.2%. For the same compound, the Potency in the test on KB-3-1 was 4.11 µM (active); in the test with NIH3T3 [2] it was 16.4 µM (active).
Consider `NC[C@H]1O[C@H](O[C@H]2[C@H](O)[C@@H](O[C@H]3O[C@H](CO)[C@@H](O)[C@H](N)[C@H]3O)[C@H](N)C[C@@H]2N)[C@H](N)C[C@@H]1O`, for which the max response in the test on KB-3-1 is -4.68%.
On to `C[C@H](CCCC(C)(C)O)[C@H]1CC[C@H]2[C@@H]3CC=C4C[C@@H](O)CC[C@]4(C)[C@H]3CC[C@]12C`, for which the max response in the test with KB-3-1 was 2.18%.
With `Nc1ccc(N=Nc2ccccc2)c(N)n1`, the results for the max response with HaCat [1], with KB-3-1 and in the test with NIH3T3 [2] were 0.77%, 1.52% and -0.826%, respectively. For the same compound, the call in the test on MCC-13, in the test with MCC-26, in the test on MKL-1 and with MKL-2 was inactive.
Take `C=C1CC[C@H](O)CC1=C/C=C1\CCC[C@]2(C)[C@@H]([C@H](C)/C=C/[C@H](C)C(C)C)CC[C@@H]12`: the result in the test on HaCat [1] and in the test with HACAT [3] was inactive. Also, the max response in the test with KB-3-1 was 7.88% and 8.32%.
In the case of `CC(=O)[C@@]1(O)CC[C@H]2[C@@H]3C=C(Cl)C4=CC(=O)[C@@H]5C[C@@H]5[C@]4(C)[C@H]3CC[C@@]21C`, the max response in the test on KB-3-1 is 1.37%.
The same measure, in the same setting: as for `CC(C)c1ncc([N+](=O)[O-])n1C`, the figure is -7.8%.
In the case of `C/C(=C\C(=O)OCCCCCCCCC(=O)O)C[C@@H]1OC[C@H](C[C@@H]2O[C@H]2[C@@H](C)[C@H](C)O)[C@@H](O)[C@H]1O`, the max response is -2.01% in the test on HaCat [1], -2.38% with KB-3-1 and -3.66% in the test on NIH3T3 [2].
As for `O=C(O)Cc1cc(I)c(Oc2ccc(O)c(I)c2)c(I)c1`, the compound was called inactive with HaCat [1], in the test with NIH3T3 [2], in the test on HACAT [3] and in the test with NIH3T3 [4]. In addition, the max response with KB-3-1 was 1.68% and -7.08%.
With `COC(=O)CC[C@H](N)C(=O)O`, in the test on KB-3-1, the max response was 0.526%.
Take `COc1ccc2nc(NC(=O)Nc3ccccc3)sc2c1`: the outcome with HaCat [1], in the test on HACAT [3], in the test on MCC-13, in the test on MCC-26, in the test on MKL-1 and in the test with MKL-2 was inactive. Also, the max response in the test with KB-3-1 was 36.1%; in the test on NIH3T3 [2], -17.1%.
As to `CC1CC(OC(=O)C(O)c2ccccc2)CC(C)(C)C1` (stereo not drawn), the compound was called inactive in the test on HaCat [1] and with HACAT [3]. Also, the max response with KB-3-1 was 19.9% and -6.72%; in the test with NIH3T3 [2], 2.78%.
Turning to `O=C(OC1C[C@@H]2CC3C[C@H](C1)N2CC3=O)c1c[nH]c2ccccc12` (stereo partly drawn), the max response in the test with KB-3-1 was -14.8%.
On the same count and under the same terms, as for `O=C(O)COc1ccc(CCNS(=O)(=O)c2ccccc2)s1`, the figure is -3.19%; as for `Cc1c(N)nc([C@H](CC(N)=O)NC[C@H](N)C(N)=O)nc1C(=O)N[C@H](C(=O)N[C@H](C)[C@@H](O)[C@H](C)C(=O)N[C@H](C(=O)NCCc1nc(-c2nc(C(=O)NCCCCN=C(N)N)cs2)cs1)[C@@H](C)O)[C@@H](O[C@@H]1O[C@@H](CO)[C@@H](O)[C@H](O)[C@@H]1O[C@H]1O[C@H](CO)[C@@H](O)[C@H](OC(N)=O)[C@@H]1O)c1cnc[nH]1`, -6.52% and -5.98%; as for `CC(=O)OCC(=O)[C@@]1(O)CC[C@H]2[C@@H]3CCC4=CC(=O)CC[C@]4(C)C3=CC[C@@]21C`, -7.13%.
Consider `COc1ccc(/C=C/C(=O)O)cc1`, for which, in the test on KB-3-1, the max response is -11.7%.
For `CC(C)C[C@H](NC(=O)[C@@H](COC(C)(C)C)NC(=O)[C@H](Cc1ccc(O)cc1)NC(=O)[C@H](CO)NC(=O)[C@H](Cc1c[nH]c2ccccc12)NC(=O)[C@H](Cc1cnc[nH]1)NC(=O)[C@@H]1CCC(=O)N1)C(=O)N[C@@H](CCCN=C(N)N)C(=O)N1CCC[C@H]1C(=O)NNC(N)=O`, the max response with KB-3-1 is -3.63% and -15.5%.
Consider `Cc1cc(=O)c(C(=O)N[C@@H](C(=O)N[C@@H]2C(=O)N3C(C(=O)O)=C(CSc4nnnn4C)CS[C@H]23)c2ccc(O)cc2)c[nH]1`, for which the max response with KB-3-1 is 0.794%.
With `CNCC(O)c1ccc(OC(=O)C(C)(C)C)c(OC(=O)C(C)(C)C)c1` (stereo not drawn), in the test with KB-3-1, the max response is -7.58%.
The same measure, in the same setting: as for `O=C(OCc1ccccc1)c1cccnc1`, the figure is -9.74%.
Still for that read-out and setting: as for `CCOc1cc(-c2nccc3cc(OC)c(OC)cc23)cc(OCC)c1OCC`, the figure is -26.3%; as for `CN1CCCC(CN2c3ccccc3Sc3ccccc32)C1` (stereo not drawn), -10.2%; as for `Nc1nc(=O)n([C@@H]2CS[C@H](CO)O2)cc1F`, 6.08%.
Same read-out and setting: then `COc1cc2c(cc1OC)[C@@H](c1ccccc1)CN(C)CC2`, with -3.02%.
For the compound `C[C@]12CC[C@@H]3c4ccc(OC(=O)c5ccccc5)cc4CC[C@H]3[C@@H]1CC[C@@H]2O`, the max response was -1.32% with HaCat [1] and -12.6% in the test with KB-3-1. The compound was classed as inactive in the test on NIH3T3 [2] and in the test with NIH3T3 [4].
For `CN(C)CCCSc1ccccc1NC(=O)/C=C/c1ccccc1`, the result in the test with HaCat [1], in the test on HACAT [3], in the test with MCC-13, in the test on MCC-26, in the test on MKL-1 and in the test on MKL-2 was inactive. Moreover, the max response in the test with KB-3-1 was -0.0858%.
For `O=C(O)/C=C/C(=O)Nc1ccc(S(=O)(=O)Nc2nccs2)cc1`, in the test with KB-3-1, the max response is -6.18%.
Still for that read-out and setting: then `Cc1c(O)c(=O)ccn1C`, with 5.64%; and `C=C1CC[C@H](O)CC1=C/C=C1\CCC[C@]2(C)[C@@H]([C@H](C)CCCC(C)(C)O)CC[C@@H]12`, with 5.57%.
On the same count and under the same terms, as for `CCCCC/C=C\C/C=C\C/C=C\CCCCC(=O)O`, the figure is -2.17%; as for `COC1[C@@H](O[C@@H]2O[C@H](C)[C@@H](O[C@H]3C[C@@](C)(O)[C@H](OC(=O)CC(C)C)[C@H](C)O3)[C@H](N(C)C)[C@H]2O)[C@@H](CC=O)C[C@@H](C)[C@@H](O)/C=C/C=C/C[C@@H](C)OC(=O)C[C@H]1OC(C)=O` (stereo partly drawn), -19.6%.
Consider `CCN(CC)CCOCCOC(=O)C(CC)(CC)c1ccccc1`, for which the call in the test on HaCat [1] and in the test on HACAT [3] was inactive. The max response in the test with KB-3-1 is -1.64% and -0.0412%; with NIH3T3 [2], 0.0854%.
On to `O=C1c2ccccc2C(=O)c2c1ccc(O)c2O`, for which the max response is 4.09% with HaCat [1], -6.82% in the test on KB-3-1 and -5.2% in the test on NIH3T3 [2]. Further, the outcome with MCC-13, in the test with MCC-26, in the test on MKL-1 and in the test with MKL-2 was inactive.
Take `CC(C)(O/N=C(\C(=O)N[C@@H]1C(=O)N2C(C(=O)[O-])=C(C[n+]3ccccc3)CS[C@H]12)c1csc(N)n1)C(=O)O`: in the test with KB-3-1, the max response was -11.3%.
Turning to `CC(C)(C)c1ccc(CN2CCN(C(c3ccccc3)c3ccc(Cl)cc3)CC2)cc1` (stereo not drawn), the compound was called inactive in the test with HaCat [1], in the test on NIH3T3 [2], in the test on HACAT [3] and with NIH3T3 [4]. Further, in the test on KB-3-1, the max response is 1.38% and -2.29%.
Consider `CC(=O)Oc1cccc2c1C(=O)c1c(OC(C)=O)cc(C(=O)O)cc1C2=O`, for which the compound was called inactive in the test with HaCat [1], in the test on HACAT [3], in the test on MCC-13, in the test on MCC-26, in the test on MKL-1 and in the test with MKL-2. The max response in the test on KB-3-1 is -2.72%.
Regarding `O=C(/C=C/c1cccc(F)c1)NC1CC1`, in the test on KB-3-1, the max response was -16.5%.
For `Nc1ncnc2c1ncn2CCOCP(=O)(O)O`, the max response in the test with KB-3-1 was -6.33%.
As for `O=C(OCc1ccccc1)c1ccc(O)cc1`, the max response in the test with NIH3T3 [2] is 0.27%. Besides, the outcome with HEK293T and in the test with MKL-2 was inactive.
As to `O=C(O)CCC(=O)c1ccc(-c2ccccc2)cc1`, the result in the test on MKL-2 was inactive.

The record behind these values is PubChem BioAssay (NCATS).
